From PubChem
Compounds with a hit are over-represented: about 0.43% of the library has one in this group of screens.
RGS12 GoLoco inh: inhibitors of human Gai1-RGS12 GoLoco interaction (red fluorophore); Gai1:RGS12 GoLoco peptide FP, rhodamine, 10 min; Potency, µM (series often up to 61.6 µM), actives largely listed as inhibitors; P63096; 0.44% of 230,000 active; active = well fitted inhibition curve with a large enough effect, not every such curve was filed as active; inactive = no such curve, though single readings can be large or run the other way; also: nearly all actives have a fitted effect of over 30% in size
Tb PFK block: inhibitors of T. brucei phosphofructokinase. T. brucei PFK, ADP-Glo luminescence. O15648. Potency, µM (top dose mostly 57.5 µM), actives largely listed as inhibitors. 0.17% of 330,000 active. AID 485367; active = well fitted inhibition curve with a large enough effect; inconclusive = small, poorly fitted or top-dose-only effect, or effect the other way; also: nearly all actives have a fitted effect of over 60% in size
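Luminescent ADP detection (ADP-Glo, two-step: ATP depletion then ADP-to-ATP conversion for luciferase) reported PFK activity after 45 min room-temperature reaction of 1.25 nM enzyme with 0.5 mM F6P and 0.1 mM ATP at pH 8.0.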
Menin-MLL TR inh: menin-MLL binding inhibition, Texas Red mutant peptide | O00255 | Menin + Texas Red MLL mutant peptide, fluorescence polarization | Potency, µM (highest dose often 61.6 µM), actives largely listed as inhibitors | 0.23% of 270,000 active; active = well fitted inhibition curve with a large enough effect in the polarisation, with a control signal flat, not every such curve was filed as active; inconclusive = small, poorly fitted or top-dose-only effect, or effect the other way, or a change in a side signal; inactive = no such curve, though single readings can be large or run the other way; the % refers to the polarisation
CXXC DNA block: inhibitors of human MLL CXXC domain-DNA interaction; 0.037% of 290,000 active; Potency, µM (top dose mostly 115 µM), hits mostly inhibitors; Q03164; MLL-CXXC / FITC-HOXA9 DNA fluorescence polarization; active = well fitted inhibition curve with a large enough effect in the polarisation, with a control signal flat, not every such curve was filed as active; inconclusive = small, poorly fitted or top-dose-only effect, or effect the other way, or a change in a side signal; inactive = no such curve, though single readings can be large or run the other way; the % refers to the polarisation
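Purified MLL-CXXC (added from a 7 uM solution) was preincubated 5 min at ambient with pinned compounds in 50 mM Tris-HCl pH 7.5, 50 mM NaCl, 1 mM DTT, 0.05% BSA. Fluorescein-labeled HOX-A9 DNA (50 nM solution) followed, 30 min, then polarization read.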
Menin-MLL FL inh: displaces fluorescein MLL peptide from human menin; 290,000 tested, under 10 active; FP activity change, % at 61.4 µM; Fluorescence polarization, fluorescein-MLL peptide displacement from menin; active = well fitted curve in the direction sought with a large enough effect in the polarisation, not every such curve was filed as active; inconclusive = small, poorly fitted or top-dose-only effect, or effect the other way, or a change in a side signal; inactive = no such curve, though single readings can be large or run the other way; the % refers to the polarisation
Large screens that a line does not name were inactive.

COc1ccc(-c2nc3c(c4c2C[C@H](c2ccccc2)OC4)CN(C(=O)c2cc(I)ccc2F)CC3)c(C)c1	none (no result: Tb PFK block, CXXC DNA block)
Nc1nc2c(ncn2[C@@H]2O[C@H](CO)[C@@H](O)[C@@H]2O)c(=[SH+])[nH]1.O=[N+]([O-])c1ccc(O)[c]([Hg])c1	RGS12 GoLoco inh 0.11µM (no result: Tb PFK block, Menin-MLL TR inh, CXXC DNA block, Menin-MLL FL inh)
COc1ccc(-c2cc([C@H](O)C3CCCCN3)c3ccccc3n2)cc1 (some centres not stated)	none (no result: Tb PFK block, Menin-MLL TR inh, CXXC DNA block, Menin-MLL FL inh)
C=CC1=C(C)C2=Cc3c(C=C)c(C)c4[n]3[Sn+2][n]3c(c(C)c(CCC(=O)O)c3=CC3=NC(=C4)C(C)=C3CCC(=O)O)=CC1=N2	RGS12 GoLoco inh 1.4µM, Menin-MLL TR inh inconclusive, Menin-MLL FL inh inconclusive (no result: Tb PFK block, CXXC DNA block)
COc1ccc(CNc2nc(NCc3ccc(OC)cc3)c3ncn(C4CCCCC4)c3n2)cc1	none (no result: RGS12 GoLoco inh, Tb PFK block, CXXC DNA block)
CCOC(=O)C1=C(c2ccccc2)N=c2s/c(=C\c3ccc(O)cc3)c(=O)n2C1c1cccs1 (configuration not stated)	Menin-MLL TR inh 35µM, CXXC DNA block inconclusive, Menin-MLL FL inh inconclusive
C=Cc1ccccn1	none (no result: Tb PFK block, Menin-MLL TR inh, CXXC DNA block, Menin-MLL FL inh)
COC(=O)C1=C(C(=O)OC)[C@@H]2N(C)c3ccccc3[C@@]23C[C@@H](C(=O)OC)N(S(=O)(=O)c2ccc4c(c2)OCCN4C)C3=N1	none (no result: Tb PFK block, CXXC DNA block)
COc1cccc([C@@H]2Oc3ccc(OC)cc3C(=O)[C@H]2OC(=O)Nc2ccc(C)c(Br)c2)c1	none (no result: Tb PFK block, CXXC DNA block)
CC(C)=CC[C@@H](O)C1=CC(=O)c2c(O)ccc(O)c2C1=O	none (no result: Tb PFK block, Menin-MLL TR inh, CXXC DNA block, Menin-MLL FL inh)
COC(=O)C12CC3=C[C@H](CC3=O)Cc3ccccc3[C@@H]1CNC2=O (some centres not stated)	none (no result: Tb PFK block, CXXC DNA block)
C[n+]1cnn2c1SCC1(COC1)C2	RGS12 GoLoco inh 10µM
CC1(C)CC(N2CCCCC2)=CC(=[N+]2CCCCC2)C1	RGS12 GoLoco inh 2.5µM
NC(=O)C1CC2(NC(=O)NC2=O)c2cc(F)ccc2O1 (configuration not stated)	none (no result: RGS12 GoLoco inh, Tb PFK block)
COc1cc(/C=N/NS(=O)(=O)c2ccc(C)c([N+](=O)[O-])c2)ccc1O	none
COc1ccc(CNCCc2c(C)[nH]c3ccc(OC(F)(F)F)cc23)c(OC)c1	Menin-MLL TR inh 28µM (no result: RGS12 GoLoco inh)
CC1CCCC(C2(O)C(=O)Nc3ccccc32)C1=O (configuration not stated)	RGS12 GoLoco inh 14µM
O=C(Cc1ccc(Cl)cc1)Nc1ccc(NC(=O)c2ccccc2)cc1	Menin-MLL TR inh 10µM
CCCCCCCC[n+]1cccc2c3ccccc3ccc21	Menin-MLL TR inh inconclusive
Cc1snc(SCC(=O)c2ccc([N+](=O)[O-])cc2)c1C#N	RGS12 GoLoco inh 14µM, Tb PFK block inconclusive, Menin-MLL TR inh inconclusive
CC1(C)CC(N2CCOCC2)=CC(=[N+]2CCOCC2)C1	none
CCOP(=O)(OCC)/C(=N/OC(=O)c1ccc(OC)cc1)C(N)=O	RGS12 GoLoco inh 4.5µM (no result: Menin-MLL TR inh)
Oc1ccc2ccccc2c1-c1sc(Nc2ccccc2)n[n+]1-c1ccc(F)cc1	Menin-MLL TR inh 16µM, CXXC DNA block inconclusive, Menin-MLL FL inh inconclusive (no result: RGS12 GoLoco inh)
C[N+]1(C)CCC(=C2c3ccccc3CC(=O)c3sccc32)CC1	RGS12 GoLoco inh 14µM
O=C1COc2cc(S(=O)(=O)NCc3ccco3)c(Cl)cc2N1	none (no result: RGS12 GoLoco inh, Menin-MLL TR inh, CXXC DNA block, Menin-MLL FL inh)
COc1cc(CC(=O)Nc2ccc(S(=O)(=O)N(C)C)cc2)cc(OC)c1OC	RGS12 GoLoco inh 7.9µM
COC(=O)C1=NOC2(C=C(Br)C(OC)=C(Br)C2=O)C1 (configuration not stated)	none (no result: RGS12 GoLoco inh, Tb PFK block, CXXC DNA block)
Cc1cc(=O)c2c(O)c3c(O)cc(=O)c4c3c3c(cc(O)c1c23)C(C)(C)C=4O	RGS12 GoLoco inh 0.63µM, Menin-MLL TR inh inconclusive, Menin-MLL FL inh inconclusive (no result: Tb PFK block, CXXC DNA block)
CCCCNc1nc(C)nc2c1nc(-c1ccccc1)n2CC1CCN(C)CC1	none (no result: Tb PFK block, CXXC DNA block)
Oc1ccc2oc3c(c2c1)CCCC3	none
CCOC(=O)C1=C(C)N=c2s/c(=C\c3ccc(OCC(=O)O)cc3)c(=O)n2C1c1ccccc1 (configuration not stated)	Menin-MLL TR inh inconclusive (no result: RGS12 GoLoco inh)
COc1ccc(Br)cc1CNc1ccc(N2CCOCC2)cc1	Menin-MLL TR inh 14µM (no result: RGS12 GoLoco inh)
O=C(Nc1ccccc1)c1ccc(CSc2ncccn2)cc1	RGS12 GoLoco inh 2.2µM, Menin-MLL TR inh inconclusive
Cc1cccc(C(=O)Nc2ccc(NC(=O)Cc3ccc(Cl)cc3)cc2)c1	Menin-MLL TR inh inconclusive (no result: RGS12 GoLoco inh)
CCCN1C(=O)/C(=C/c2c(NCCCOCC)nc3c(C)cccn3c2=O)SC1=S	Menin-MLL TR inh 8.9µM, CXXC DNA block inconclusive, Menin-MLL FL inh inconclusive
CC1=C(CCC(=O)O)c2cc3nc(cc4[nH]c(cc5[nH]c(cc1n2)c(C)c5C(C)O)c(C)c4C(C)O)C(C)=C3CCC(=O)O (configuration not stated)	RGS12 GoLoco inh 13µM, Menin-MLL TR inh inconclusive (no result: Tb PFK block, CXXC DNA block)
